Source: PubChem BioAssay (EPA / NIEHS)
Values joined by “and” are separate entries in the source; they are usually repeats but may differ in a detail not shown here. Equal entries are not always repeated. Results filed as inconclusive are left out. Where a structure was tested more than once in an assay, its records may differ in their call. Active and inactive are the calls of the source. Rule for the calls: active = hit-call score of the fitted dose curve at least 0.9, where 1 is the maximum; inconclusive = response in the unintended direction; inactive = score below 0.9.

Assay: CCTE_Shafer_MEA_dev_bursting_electrodes_number: CCTE's Neural Network Formation Assay for Number of Bursting Electrodes, Shafer Lab (AID 2284043)
Experimental: CCTE_Shafer_MEA_dev assay is conducted using Axion Biosystems 48 well microelectrode array (MEA) plates and Maestro recording system. Each well of the MEA plate contains a grid of 16 microelectrodes embedded in the culture surface. Electrically active cells, such as neurons, can be cultured over the electrodes, and electrical activity in these cells can be recorded extracellularly. The spontaneous firing of neurons is captured from each electrode on a microsecond timescale providing both temporally and spatially precise data. […] The CCTE_Shafer_MEA_dev assay uses primary cultures of rat cortical neurons. Recordings are made on days post-plating 5, 7, 9 and 12. As these cultures mature over time, neural networks develop functional activity and form cohesive networks in which electrical activity can be highly coordinated. CCTE_Shafer_MEA_dev_bursting_electrodes_number is 1 of 19 assay components of the CCTE_Shafer_MEA_dev assay. It measures the number of electrodes in a well with a burst rate of at least 1 burst (temporally-clustered group of action potential firing) every 2 minutes during a recording in a microelectrode array (MEA) using Axion Biosystems Maestro 768 channel amplifier with the AxIS adaptive spike detector. To collapse across multiple recordings made on days post-plating 5, 7, 9 and 12, the trapezoidal area-under-the-curve of the component is calculated.Data from the assay component CCTE_Shafer_MEA_dev_bursting_electrodes_number was analyzed into 1 assay endpoint. This assay endpoint, CCTE_Shafer_MEA_dev_bursting_electrodes_number, was analyzed in the negative analysis fitting direction relative to DMSO as the negative control and baseline of activity. Using a type of functional reporter, gain or loss-of-signal activity can be used to understand electrical activity.
On the day prior to culture, each well was coated thoroughly with 150 uL of 0.05% polyethyleneimine (PEI, Sigma Cat P3143) in 50 mM HEPES (Sigma Cat H7523) at a pH of 8. The plate was incubated at 37C for one hour. PEI was rinsed out with 500 uL of sterile water three times. Plates were stored at 4C until the day of culture. This culture was plated at a seeding density of 1.5 x 10^5 cells/well on a 48-well MEA plate, prepared as described above. Cells were administered via a 25 uL media/laminin ([…]; Sigma Cat L2020-1MG) drop directly onto the microelectrode array, as adding the cells with the laminin results in better attachment than pre-coating with laminin. After 2 hours, an additional 475 uL of cortical media was added and the cells returned to the incubator. Exposure starts at day 0 of plating and is continued over twelve days of network development until the experiment is terminated. Cells are fed with fresh medium on DIV 5 and 9, following the recordings on those days. The entire volume of media in the well is exchanged and any vehicle or compound treatment is renewed. Complete details are found in OP-NHEERL/ISTD/SBB/TJS/2015-03-r0 (available on request, email shafer.tim@epa.gov). Measurement of the electrical activity is non-invasive, and recordings can be made from the same plate over multiple different days of the culture. In cortical neurons, this allows for the measurement of extracellular action potentials over the period during which networks form in the MEA plate.

SMILES | AC50 | outcome
CC(C)(c1ccc(O)cc1)c1ccc(O)cc1 | 9.89 µM (active) and 15 µM (active) | inactive
S=C(S)NCCNC(=S)S.[Mn+2].[S-]C([S-])=NCCN=C([S-])[S-].[Zn+2] | 7.52 µM (active) | inactive
CCCCC(CC)CN1C(=O)C2C3C=CC(C3)C2C1=O (centres undefined) | 4.86 µM (active) | –
COCCO | – | inactive
CCCN(CCC)C(=O)SCC | – | inactive
Cc1nn(C)c(Oc2ccccc2)c1C=NOCc1ccc(C(=O)OC(C)(C)C)cc1 | 0.00163 µM (active) | –
Oc1ccc(C(c2ccc(O)cc2)C(Cl)(Cl)Cl)cc1 | 10 µM (active) | –
OB(O)O | – | inactive
CC1(C)C(C=C(Cl)Cl)C1C(=O)OCc1cccc(Oc2ccccc2)c1 (centres undefined) | 24.4 µM (active) and 10.1 µM (active) | –
C#CCOC(=O)[C@@H](C)Oc1ccc(Oc2ncc(Cl)cc2F)cc1 | – | inactive
CCCCOCCOCCOCc1cc2c(cc1CCC)OCO2 | 15.9 µM (active) | –
CCN(CC)C(=O)c1cccc(C)c1 | – | inactive
